Only some compounds are listed: those with a hit (about 3.8% of all), similar ones and a draw of the others.
ELG1 repair inh: ELG1-dependent DNA repair inhibition | Potency, µM (titrated, usually from 46.1 µM), for the others: at the highest dose activity change, negative = inhibition, usual class: inhibitors | 330,000 tested, 2.3% active | AID 504467 | HEK293T ELG1-luciferase reporter, luminescence, 16 h; DNA damage induced by 5-fluorouridine; further: on the % scale 0 is the no-effect control and ±100 the full control effect; nearly all actives have a fitted effect of over 55% in size
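Cells (2,000 per well) received 5-fluorouridine plus test compound or DMSO and were incubated 16 hr at 37 °C, 5% CO2. Luciferase activity was read by luminescence 30 min after ONE-Glo addition; signal suppression marked inhibition of damage-induced ELG1 function.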
IDH1 R132H inh: blocks human mutant IDH1 R132H enzyme | O75874 | IDH1-R132H enzyme, NADPH consumption, diaphorase/resazurin fluorescence | Potency, µM (highest dose often 76.6 µM), for the others: at the highest dose activity change, negative = inhibition, usual class: inhibitors | 390,000 tested, 0.093% active | AID 602179; further: on the % scale 0 is the no-effect control and ±100 the full control effect; nearly all actives have a fitted effect of over 65% in size
Target sequence (O75874 whole entry R132H, stated change not applied): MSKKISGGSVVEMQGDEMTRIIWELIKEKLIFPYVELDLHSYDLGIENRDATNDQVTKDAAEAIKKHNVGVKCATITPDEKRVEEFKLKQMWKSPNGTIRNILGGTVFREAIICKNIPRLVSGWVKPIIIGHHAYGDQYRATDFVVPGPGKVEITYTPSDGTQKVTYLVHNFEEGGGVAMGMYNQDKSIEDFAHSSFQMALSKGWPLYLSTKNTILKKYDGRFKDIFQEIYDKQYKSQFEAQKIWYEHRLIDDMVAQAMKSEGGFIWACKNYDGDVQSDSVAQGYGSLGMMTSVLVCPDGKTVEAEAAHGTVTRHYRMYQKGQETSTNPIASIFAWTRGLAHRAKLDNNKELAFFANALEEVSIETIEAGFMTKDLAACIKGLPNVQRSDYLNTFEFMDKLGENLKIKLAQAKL
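IDH1-R132H (0.5 ug/mL) preincubated 30 min with compound, then NADPH (0.016 mM) and alpha-KG (2 mM) added; 80 min at RT, pH 7.5. Remaining NADPH coupled via diaphorase/resazurin to fluorescence (540/590 nm); concentration-response curves normalized to no-enzyme control.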
Nrf2 block: Nrf2 pathway inhibition. AID 504444. 360,000 tested, 2.1% active. A549 ARE-Fluc reporter, luciferase luminescence, 18-24 h. Potency, µM (top dose mostly 46 µM), without a hit: at the highest dose activity change, negative = inhibition, actives largely listed as inhibitors; further: on the % scale 0 is the no-effect control and ±100 the full control effect; nearly all actives have a fitted effect of over 60% in size
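Two sequential reads on A549 ARE_Fluc cells exposed to compound for 18-24 h: a CellTiter-Fluor fluorescence read for viability, then a luciferase luminescence read for Nrf2/ARE activity.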
Nrf2 activator: activates Nrf2 signaling; Potency, µM (doses to about 46.1 µM), for inactives: at the top dose activation, actives largely listed as activators; AREc32 ARE-luciferase reporter (MCF7-derived line), luminescence, 24 h; 410,000 tested, 0.31% active; AID 624171; further: % of control where 0% means no effect; nearly all actives have a fitted effect of over 65% in size
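AREc32 cells carrying an ARE-driven firefly luciferase, 1000 cells/well in OPTI-MEM with 5% FBS, dosed after overnight attachment and incubated 24 hr at 37 deg C. Steady-Glo luminescence read after 30 min at RT.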
A549 tox: kills or reduces viability of A549 cells in Nrf2 counter-screen. A549 ARE-Fluc cells, CellTiter-Fluor viability, 18-24 h. Potency, µM (titrated, usually from 46 µM), for the others: at the top dose activity change, negative = cytotoxicity, usual class: inhibitors. 390,000 tested, 0.16% active. AID 504648; further: on the % scale 0 is the no-effect control and ±100 the full control effect
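A549 ARE_Fluc cells in 5% FBS OPTI-MEM were exposed to compounds in concentration-response for 18-24 h at 37 deg C. Viability was read by CellTiter-Fluor fluorescence (Ex 405/Em 525) after 30 min, before the luciferase read.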
Numbers without * were called inactive; [ ] = remark or other dose. The call rests on the fitted dose curve; in most records, active means well fitted curve in the direction sought with a large enough effect; inconclusive means small, poorly fitted or top-dose-only effect, or another doubt; inactive means no such curve, though single readings can be large; an effect the other way counts as inactive or inconclusive. Potency means the concentration at half of the fitted maximal effect.

For Cc1nn(CCC(=O)NCc2ccc(Cl)cc2)c(=O)c2nn(-c3ccccc3)c(C)c12 the results were IDH1 R132H inh 15%, Nrf2 block -27%, Nrf2 activator 3% and A549 tox 16%.
COc1cccc(NC(=O)CSc2nnc(-c3cccc(OC)c3)o2)c1 was read as Nrf2 block inconclusive, Nrf2 activator 5% and A549 tox -1%.
CCOc1ccc(CCNC(=O)CCn2ccc3cc(S(=O)(=O)N4CCCC4)ccc32)cc1 was read as ELG1 repair inh inconclusive, IDH1 R132H inh 0%, Nrf2 block 26µM*, Nrf2 activator 3% and A549 tox -8%.
Screening O=C(NC(=S)N1CCN(C/C=C/c2ccccc2)CC1)c1ccc(Cl)nc1 returned ELG1 repair inh 18µM*, IDH1 R132H inh 3%, Nrf2 block -27%, Nrf2 activator 3% and A549 tox -3%.
For O=C(Nc1cccc(F)c1)c1ccc2oc(=O)n(Cc3ccccc3)c2c1 the results were IDH1 R132H inh -6%, Nrf2 activator 4% and A549 tox -9%.
Cc1c(C(=O)N2CCN(c3ccccn3)CC2)sc2ncnc(N3CCN(c4ccccc4)CC3)c12 was read as IDH1 R132H inh 1%, Nrf2 block -14%, Nrf2 activator 0% and A549 tox 1%.
For Cc1cc(C)cc(NC(=O)c2ccc(CSc3nnc(C)s3)cc2)c1 the results were ELG1 repair inh inconclusive, IDH1 R132H inh 9%, Nrf2 block 9%, Nrf2 activator 3% and A549 tox -1%.
Screening COc1ccc(C(=O)Nc2ccc(N3CCCC3)cc2)cc1Br returned ELG1 repair inh 26%, IDH1 R132H inh 6%, Nrf2 block -10%, Nrf2 activator 3% and A549 tox -1%.
Screening O=C(N/N=C/c1ccc([N+](=O)[O-])s1)c1ccccc1 returned ELG1 repair inh inconclusive, IDH1 R132H inh 1%, Nrf2 block 23µM*, Nrf2 activator -2% and A549 tox inconclusive.
For COCCCNC(=O)c1c(NC(=O)Cc2coc3cc(C)ccc23)sc2c1CCCC2 the results were IDH1 R132H inh 2%, Nrf2 block inconclusive, Nrf2 activator 0% and A549 tox 2%.
`COc1ccc(/C=N\Nc2ncc(F)c(N3CCOCC3)n2)cc1OC` gave ELG1 repair inh 18µM*, IDH1 R132H inh -1%, Nrf2 block 1%, Nrf2 activator 3% and A549 tox 8%.
For CCN(CC)CCNC(=O)c1ccc(-n2c(-c3ccccc3)cc3c2CCCC3)cc1 the results were IDH1 R132H inh 3%, Nrf2 block inconclusive, Nrf2 activator 11µM* and A549 tox 2%.
For COc1cccc(-c2noc(-c3cc4ccccc4oc3=O)n2)c1OC the results were IDH1 R132H inh -2%, Nrf2 block inconclusive, Nrf2 activator 11µM* and A549 tox 1%.
`O=C(O)CCSc1nnc(-c2ccc3c(c2)OCO3)o1` gave ELG1 repair inh -1%, IDH1 R132H inh 9%, Nrf2 block 8.2µM*, Nrf2 activator -2% and A549 tox 6%.
Screening Cc1ccc(S(=O)(=O)c2cn(Cc3ccccc3)c3cc(N4CCCC4)c(F)cc3c2=O)cc1C returned IDH1 R132H inh -5%, Nrf2 block 28%, Nrf2 activator -1% and A549 tox -11%.
For NS(=O)(=O)c1ccc(NC(=S)Nc2ccn(Cc3cccc4ccccc34)n2)cc1 the results were ELG1 repair inh 21µM*, IDH1 R132H inh -2%, Nrf2 block inconclusive, Nrf2 activator 11% and A549 tox -4%.
CCOCCc1nn2c(=O)cc(COC(=O)c3ccc(NC(=O)C(C)(C)C)cc3)nc2s1 was read as IDH1 R132H inh 26%, Nrf2 activator 0% and A549 tox 3%.
Screening COc1cccc(-c2nnc3n2N=C(c2ccccc2OC)CS3)c1 returned Nrf2 block inconclusive and A549 tox -1%.
`COc1ccc(-c2nc3nc(C)cc(N4CCN(c5cccc(C(F)(F)F)c5)CC4)n3n2)cc1` gave IDH1 R132H inh 14%, Nrf2 block -6%, Nrf2 activator 0% and A549 tox 4%.
For C=CCNc1ncnc2c1ncn2[C@H]1CN(C2CCCC2)C[C@@H](CO)O1 the results were Nrf2 activator -1%[9.22 µM].
For COc1cccc(/C=N/NC(=O)c2nc(-c3ccccc3)cc(-c3ccccc3)n2)c1 the results were ELG1 repair inh 7.3µM*, IDH1 R132H inh -1%, Nrf2 activator 0% and A549 tox -15%.
`COc1cc(OC)cc(C(=O)N[C@H](C(=O)NCc2ccc(F)cc2)C(C)C)c1` gave ELG1 repair inh inconclusive, IDH1 R132H inh -12%, Nrf2 block -1%, Nrf2 activator 0% and A549 tox 3%.
Screening Cc1ccc(CNC(=O)c2ccc3c(O)c(S(=O)(=O)c4ccc(Cl)cc4)c(=O)[nH]c3c2)cc1 returned IDH1 R132H inh -12%, Nrf2 block 10%, Nrf2 activator 1% and A549 tox 4%.
For COc1ccc(-c2nn(C)c3sc(C(=O)Nc4cc(OC)c(OC)c(OC)c4)cc23)cc1OC the results were IDH1 R132H inh 8%, Nrf2 block 23µM*, Nrf2 activator 4% and A549 tox inconclusive.
Screening N#CC(c1ccccc1)c1ccc2c(C(F)(F)F)cc(C(F)(F)F)nc2n1 (stereo not given) returned ELG1 repair inh inconclusive, IDH1 R132H inh -3%, Nrf2 block 26µM*, Nrf2 activator inconclusive and A549 tox inconclusive.
Screening CCCN(C(=O)c1ccco1)c1nnc(-c2ccccc2C)s1 returned ELG1 repair inh -2%, IDH1 R132H inh 9%, Nrf2 block 11%, Nrf2 activator inconclusive and A549 tox 4%.
Screening Cc1ccc(NC(=O)CSc2nnc(C)n2-c2ccccc2)cc1 returned ELG1 repair inh 16%, IDH1 R132H inh 5%, Nrf2 block -5%, Nrf2 activator 0% and A549 tox 1%.
For O=C(Nc1ccc(Cl)cc1)Nc1nnc(SCc2ccccc2)s1 the results were ELG1 repair inh 6%, IDH1 R132H inh 13%, Nrf2 block 15%, Nrf2 activator 0% and A549 tox 1%.
Screening C=CCn1c(=O)c2ccccc2n2c(SCC(=O)Nc3sc(C(=O)N(CC)CC)c(C)c3C(=O)OCC)nnc12 returned ELG1 repair inh 21µM*, IDH1 R132H inh -8%, Nrf2 block inconclusive, Nrf2 activator 0% and A549 tox inconclusive.
`COc1ccccc1CC(Cc1nc2ccccc2[nH]1)c1nc2ccccc2[nH]1` (stereo not given) gave ELG1 repair inh -19%, IDH1 R132H inh -3%, Nrf2 block 18%, Nrf2 activator 4% and A549 tox 3%.
For O=C(Nc1ccccc1)Nc1nnc(CSCc2ccccc2Cl)s1 the results were ELG1 repair inh inconclusive, IDH1 R132H inh 0%, Nrf2 block inconclusive, Nrf2 activator 0%[9.22 µM] and A549 tox -2%.

Compound activity (PubChem)
